Measured values reported in PubChem BioAssay AID1626 (SRMLSC, 2009).
In all, about 220,000 compounds went through this assay and about 2,000 (0.91%) were called active. Roughly 2% stayed inconclusive and do not appear here. The list is a sample of the results. Measured potencies and affinities stand elsewhere. A number with no mark means an inactive call. No stated cut-off is given here; in the data, inconclusive means inhibition above about 80% without an active follow-up result; inactive means below that; test concentration not stated here.

test: M. tuberculosis H37Rv growth inhibitors, H37Rv strain (AID 1626); conditions: stronger effect = higher value, concentration not given here;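 further: bacteria incubated seven days before Alamar blue readout; 0% = bacteria only wells and 100% = bacteria with antibiotic wells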

| Structure (SMILES) | inhibition [%] |
| --- | --- |
| COc1ccc(NC(=O)CCc2nc3ccccc3[nH]2)cc1 | -2.77 |
| CC(C)c1nc2c([nH]1)c(=O)n(C)c(=O)n2C | -8.57 |
| CC(C)c1cc(C(=O)Nc2cc(Br)ccc2O)no1 | 43.5 |
| CCCc1cc(C(=O)Nc2cc(Br)ccc2O)no1 | 78.3 |
| O=C(Nc1c(F)cc(F)cc1Br)c1cc(-c2ccc(O)cc2)on1 | 73.7 |
| CCCc1cc(C(=O)Nc2ccc(C(C)=O)cc2)no1 | 79.7 |
| Cc1cc(C(=O)Nc2c(F)cc(F)cc2Br)no1 | 16.4 |
| CC(C)Cc1cc(C(=O)Nc2ccc(Br)cc2)no1 | 68.8 |
| CCOC(=O)C1CCCN(C(=O)c2cccc(NC(=O)C(CC)CC)c2)C1 (stereo not given) | -1.45 |
| CCCCCOc1ccc(C)cc1CN(CCCl)CCCl | 5.72 |
| CCOC(=O)CNc1c(N2CCN(c3ccccn3)CC2)c(=O)c1=O | 0.74 |
| COCCn1c(C)cc(C(=O)COC(=O)c2ccc3c(c2)NC(=O)CS3)c1C | 3.82 |
| N#C/C(=C\c1cn[nH]c1-c1ccc(Cl)cc1)C(=O)NC1CC1 | 9.87 |
| CCOC(=O)COc1cc(=O)n(CC)c2ccccc12 | 7.42 |
| Cc1cc(NC(=O)C2CCC2)n(-c2ccccn2)n1 | 2.03 |
| CCOC(=O)C(=O)Nc1cc(C)nn1-c1nc2ccccc2[nH]1 | -8.84 |
| Cc1cc(NC(=O)/C=C/c2ccc(F)cc2)n(-c2nc3ccccc3[nH]2)n1 | 13.6 |
| COc1ccc(/C=C/C(=O)Nc2cc(C)nn2-c2nc3ccccc3[nH]2)cc1 | 11.4 |
| COC(C[C@@H]1O[C@H]1[C@H](O)[C@@H](C)OCc1ccccc1)OC | -4.16 |
| CCn1c2ccccc2c2nnc(NN)nc21 | -7.42 |
| O=C(/C(C=Nc1cccc(C(F)(F)F)c1)=C(/O)c1ccco1)C(F)(F)F | 0.06 |
| Cc1nn(C)c(C)c1NC(=O)CCl | -7.2 |
| CCn1c(SCC(=O)N=Nc2c(O)[nH]c3ccccc23)nnc1-c1ccc(C(C)(C)C)cc1 | -1.76 |
| Cc1[nH]c2ccc(F)cc2c1CCNC(=O)C1CCCCC1C(=O)OCC(F)(F)F (stereo not given) | 2.82 |
| O=C(NCc1ccccc1)c1ccc(Br)cc1 | -2.09 |

| Structure (SMILES) | inhibition [%] |
| --- | --- |
| Cc1[nH]n(-c2ccccc2)c(=O)c1N=Nc1ccc2c(c1)OCCO2 | -5.08 |
| Cc1ccccc1N=Nc1c(C)[nH]n(-c2ccccc2)c1=O | -1.01 |
| Cc1[nH]n(-c2ccccc2)c(=O)c1N=Nc1ccccc1O | 5.76 |
| Cc1[nH]n(-c2ccccc2)c(=O)c1N=Nc1ccccc1 | 3.96 |
| Cc1nnc(NC(=O)CCSCCC(=O)Nc2nnc(C)s2)s1 | 1.24 |
| COc1ccc(/C=C/C(=O)c2c(O)ccc3c(C)cc(=O)oc23)cc1 | 17.2 |
| O=C(COC(=O)c1ccccc1Cl)NCCC1=CCCCC1 | 4.94 |
| O=C(COC(=O)c1ccccc1O)NCCC1=CCCCC1 | 7.1 |
| O=C(NCc1ccco1)C1CCN(Cc2ccc(F)cc2)CC1 | 1.23 |
| COc1ccc(CNC(=S)Nc2cc(C)ccc2C)cc1 | 4.83 |
| C=CCn1c(SCC(=O)N2CCc3ccccc3C2)nc2ccccc2c1=O | -0.56 |
| O=C1CC(c2ccccc2Oc2cccc(Cl)c2)C(n2cncn2)C(=O)C1C1NCCc2ccccc21 (stereo not given) | -9.29 |
| Cc1cc(C)c2c(n1)sc1c(N3CCN(CCO)CC3)ncnc12 | 18.8 |
| Cc1cc(C)c2c(n1)sc1c(N3CCN(C)CC3)ncnc12 | 7.86 |
| Cc1ccc(NC(=O)NCC2CCN(Cc3cccc(Cl)c3)CC2)c(Cl)c1 | 33.5 |
| CCc1cccc(CN2CCC(CNC(=O)Nc3ccc(Cl)cc3)CC2)c1 | 0.84 |
| COCCn1c(COc2ccc(OC)cc2)nc2ccccc21 | 4.25 |
| Cc1sc(NC(=O)C2CC(Cl)=CCC2C(=O)O)c(C#N)c1C (stereo not given) | -16.1 |
| Cc1ccc(-c2nnn(CC(=O)N(c3ccc(F)cc3)C(C(=O)NC(C)(C)C)c3ccco3)n2)o1 (stereo not given) | -0.26 |
| Cc1onc(-c2c(Cl)cccc2Cl)c1C(=O)c1ccccc1 | -5.4 |
| Cc1ccccc1NC(NC(=O)c1cccs1)C(Cl)(Cl)Cl (stereo not given) | -3.03 |
| Cc1ccc(NC(NC(=O)c2cccs2)C(Cl)(Cl)Cl)cc1 (stereo not given) | 21 |
| Nc1nc(SCC(=O)Nc2ccccc2)[nH]c(=O)c1NC(=O)c1cccs1 | -5.6 |
| Cc1ccc2c(CC(=O)Nc3cccc(S(=O)(=O)N4CCOCC4)c3)coc2c1 | 5.42 |
| CC(C)C(=O)NC(CC(=O)O)c1ccccc1 (stereo not given) | -15.2 |

| Structure (SMILES) | inhibition [%] |
| --- | --- |
| Cc1nnc(SCC(=O)N/N=C/c2cc(Cl)c(O)c(Cl)c2)s1 | -3.34 |
| COC(=O)c1cc(-c2ccccc2)on1 | 45 |
| Cc1cc(NC(=O)/C=C/c2ccccc2)no1 | -1.33 |
| O=C(Nc1ccc(N2CCOCC2)c(Cl)c1)c1cccnc1Cl | -3.3 |
| Cc1cccn2c(=O)c(C=NCCO)c(Nc3ccc(Cl)cc3)nc12 | 2.37 |
| Cc1cc(=O)oc(C)c1C(=O)Nc1cccc2ccccc12 | 7.53 |
| COc1ccccc1NC(=O)c1c(C)oc2c1CCCC2 | -16.9 |
| CCN(CC)c1cc(C(F)(F)F)nc(-c2ccccn2)n1 | -2.81 |
| C#CCSc1cc(C(F)(F)F)nc(-c2ccccn2)n1 | 5.1 |
| COc1cc(C(F)(F)F)nc(-c2ccccn2)n1 | 6.27 |
| CN(C)c1cc(C(F)(F)F)nc(-c2ccccn2)n1 | 3.02 |
| FC(F)(F)c1cc(Oc2ccccc2)nc(-c2ccccn2)n1 | 12.1 |
| O=C(O)CSc1cc(C(F)(F)F)nc(-c2ccccn2)n1 | -6.21 |
| FC(F)C(F)(F)c1cc(-c2ccc(Cl)cc2)n[nH]1 | 12.2 |
| CNc1nnc(CSc2nc(C)cc(C)n2)s1 | -5.32 |
| O=C(c1cccc(C(F)(F)F)c1)C1CCCN(C(=O)CCCn2cncn2)C1 (stereo not given) | 4.12 |
| CN(CCCNC(=O)CSc1cc(=O)n(C)c2cc(Cl)ccc12)Cc1ccccc1 | 4.19 |
| COc1ccc(NC(=O)c2noc(C(C)C)c2[N+](=O)[O-])cc1 | -2.72 |
| NS(=O)(=O)c1ccc(CNC(=S)NC2CC2)cc1 | -2.38 |
| CN(Cc1ccccc1)c1ccc(N2C(=O)CCC2=O)cc1[N+](=O)[O-] | -1.08 |
| COc1ccccc1NS(=O)(=O)c1ccc(C(N)=O)cc1 | -0.48 |
| Cc1ccc2c(c1)N(CC(=O)N1CCCCC1c1cccnc1)C(=O)CO2 (stereo not given) | -4.68 |
| CCO[C@@H]1OC(C(=O)NCc2nc3ccccc3[nH]2)=C[C@H](C(C)(C)C)[C@H]1CCCO | -3 |
| Cc1ccc(C(=O)c2coc3c2C(=O)C(=O)c2ccccc2-3)cc1 | -2.44 |
| Cc1ccc2c3c(cccc13)-c1ccccc1C2=O | 10.1 |

| Structure (SMILES) | inhibition [%] |
| --- | --- |
| O=C1C(=O)c2c(C(=O)c3ccccc3)coc2-c2ccccc21 | 4.79 |
| C[C@H]1COC2=C1C(=O)C(=O)c1c2ccc2c1CCCC2(C)C | -2.33 |
| O=C(CN1CCC(n2nnc3cc(F)ccc32)CC1)NNC(=O)c1ccccc1 | -6.09 |
| N#Cc1ccc(COC(=O)c2ccccn2)cc1 | 39 |
| COc1cccc(NC(=O)CSc2ncnc3c2cnn3Cc2ccccc2)c1 | -10.6 |
| NC(=S)NNC(=O)c1ccccc1Cl | -8.81 |
| CC(C)(C)C(=O)Nc1nc(NC(=O)C(C)(C)C)nc(-c2ccccc2Cl)n1 | -0.83 |
| COc1ccc(Nc2ccc(N3C(=O)CCCC3=O)cc2[N+](=O)[O-])cc1OC | -5.4 |
| CCN1/C(=C\C(C)=O)Sc2ccc(OC)cc21 | -5.41 |
| CC(=O)NCCNc1ccc([N+](=O)[O-])cn1 | -0.44 |
| CCOC(=O)N/N=C/c1cn(CCCOc2ccccc2)c2ccccc12 | 8.89 |
| C/C(=N/N1CCN(Cc2cccc3ccccc23)CC1)c1ccco1 | -5.28 |
| c1ccc2c(c1)N1CCN=C1N2CCN1CCCCC1 | -2.04 |
| c1ccc2c(c1)N1CCCN=C1N2CCN1CCCCC1 | 1.49 |
| O=C(Nc1ccc2c(c1)OCO2)C1CCN(C(=O)c2cccs2)CC1 | 0.36 |
| O=c1oc(-c2ccccc2)nc2c1cnn2-c1ccccc1 | 19.8 |
| O=c1oc(-c2cccc(Cl)c2)nc2c1cnn2-c1ccccc1 | 22.1 |
| N#C/C(=C\c1ccc(Cl)c([N+](=O)[O-])c1)c1ccccn1 | 6.45 |
| CCOC(=O)c1c(NC(=O)CNCC(O)CO)sc(C)c1C (stereo not given) | 4.88 |
| O=C(Cn1cnc([N+](=O)[O-])n1)NC1CC1 | -0.97 |
| Nc1nc(Cl)cc(Sc2ccc3ccccc3c2)n1 | 8.65 |
| Nc1nc(Cl)cc(Sc2ccc(F)cc2)n1 | 4.27 |
| Cc1cc(NC(=O)CSc2nc(N)c(NC(=O)c3ccccc3)c(=O)[nH]2)no1 | -1.25 |
| CCOC(=O)N1CCN(S(=O)(=O)/C=C/c2ccccc2)CC1 | -17.8 |
| CCOC(=O)N1CCN(C/C(C)=C/c2ccccc2)CC1 | -4.4 |
